Assay results: article PMC4336329 (PLoS ONE, 2015)
Among all 310,000 compounds or so, about 14,000 (4.5%) showed an effect of 50% or more. Effects have a minus sign here. Only a selection was taken, and strong results are over-represented in it overall.

target: human ether-à-go-go-related gene (hERG) potassium channel (human, UniProt Q12809); assay: primary screen, population patch clamp on CHO cells stably expressing hERG; higher = less effect of the substance
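Note: peak tail current of the secondary pulse compared with the same well before compound.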

Chain of human ether-à-go-go-related gene (hERG) potassium channel (Q12809 whole entry, looked up): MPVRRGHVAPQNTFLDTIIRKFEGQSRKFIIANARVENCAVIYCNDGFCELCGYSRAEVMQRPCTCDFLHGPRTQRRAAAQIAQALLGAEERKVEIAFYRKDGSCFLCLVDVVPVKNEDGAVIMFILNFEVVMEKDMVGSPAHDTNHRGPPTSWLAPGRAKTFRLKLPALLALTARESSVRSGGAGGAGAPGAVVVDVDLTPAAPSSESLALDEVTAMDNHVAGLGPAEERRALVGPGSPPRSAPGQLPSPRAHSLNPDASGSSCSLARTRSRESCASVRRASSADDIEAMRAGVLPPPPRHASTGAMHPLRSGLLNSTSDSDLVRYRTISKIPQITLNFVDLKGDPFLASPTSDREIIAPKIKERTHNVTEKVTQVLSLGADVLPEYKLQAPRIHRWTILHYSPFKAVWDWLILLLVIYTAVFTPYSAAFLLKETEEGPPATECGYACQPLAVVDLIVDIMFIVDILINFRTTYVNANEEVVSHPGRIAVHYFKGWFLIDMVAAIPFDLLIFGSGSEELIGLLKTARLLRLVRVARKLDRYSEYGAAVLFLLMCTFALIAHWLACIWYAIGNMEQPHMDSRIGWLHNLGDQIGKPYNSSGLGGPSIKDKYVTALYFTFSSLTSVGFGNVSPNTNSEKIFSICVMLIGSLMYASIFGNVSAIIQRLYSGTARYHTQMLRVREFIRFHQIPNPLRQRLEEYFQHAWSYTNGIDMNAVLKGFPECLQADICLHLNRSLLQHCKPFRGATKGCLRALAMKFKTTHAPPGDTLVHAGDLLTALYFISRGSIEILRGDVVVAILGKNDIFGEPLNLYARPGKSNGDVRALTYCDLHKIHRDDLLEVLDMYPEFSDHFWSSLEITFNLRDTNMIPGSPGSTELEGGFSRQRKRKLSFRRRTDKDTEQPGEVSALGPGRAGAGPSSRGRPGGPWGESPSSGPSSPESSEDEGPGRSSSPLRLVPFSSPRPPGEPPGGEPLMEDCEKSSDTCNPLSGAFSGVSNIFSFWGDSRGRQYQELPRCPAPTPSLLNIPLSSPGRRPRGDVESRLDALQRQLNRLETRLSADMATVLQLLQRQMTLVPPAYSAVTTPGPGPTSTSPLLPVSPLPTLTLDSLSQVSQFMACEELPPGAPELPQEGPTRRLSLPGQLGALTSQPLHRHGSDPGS

| SMILES | hERG current change (%, negative = inhibition) at 10uM [%] |
| --- | --- |
| COC(=O)c1ccccc1NS(=O)(=O)c1ccc2[nH]c(=O)[nH]c2c1 | 16.4 |
| CCOc1ccc(S(=O)(=O)NCCC(=O)NCc2cccnc2)cc1 | 4.31 |
| Cc1cc(Cl)c(S(=O)(=O)N2CCN(c3ccccn3)CC2)cc1OCC(=O)NC1CCCCC1 | -56.9 |
| CCN(CC)c1ccc(NC(=O)CN2CCN(c3ccccc3F)CC2)cc1 | -5.61 |
| O=C(Nc1ccccc1)N(CCCN1CCOCC1)Cc1ccccc1F | -20.6 |
| Cc1ccc2c(=O)cc(C(=O)NCCc3ccc(S(N)(=O)=O)cc3)oc2c1 | 9.13 |
| CCn1c(CO)nc2c1c(=O)[nH]c(=O)n2Cc1ccccc1 | 17.7 |
| COC(=O)c1c(NC(=O)Cc2ccccc2)sc2c1CC(C)(C)NC2(C)C | -11.1 |
| Cc1nn(C(C)C(=O)NCCCc2ccccc2)c(=O)c2nn(-c3ccccc3)c(C)c12 (stereo not drawn) | -20 |
| CC(OC(=O)c1ccccc1NCc1ccco1)C(=O)Nc1ncc(Cl)cc1Cl (stereo not drawn) | 2.95 |
| COC(=O)c1cc(-c2ccccc2)n(CCN)c1C.Cl | -3.56 |
| COc1ccc(C(=O)N2CCN(c3ccc(N4CCOCC4)nn3)CC2)cc1OC | 8.55 |
| CCN1CCN(CCNC(=O)c2ccc(CS(=O)(=O)c3c(Cl)cccc3Cl)o2)CC1 | -8.19 |
| COc1cccc(C(=O)N2CCN(C(=O)Cc3ccccc3)CC2)c1.O=C(O)C(=O)O | -0.00122 |
| O=c1[nH]cc([N+](=O)[O-])cc1Br | 2.05 |
| COc1cc(O)c(C(CCN2CCCC(C)C2)c2ccc3c(c2)OCO3)c(OC)c1 (stereo not drawn) | -77.5 |
| O=S(=O)(c1cccc(Cl)c1)N1CCC(c2nc3ccccc3[nH]2)CC1 | 2.21 |
| Cc1ccc(COc2coc(CN3CCN(C(=O)c4ccco4)CC3)cc2=O)cc1 | -48.4 |
| Cc1cccc(NC(=S)N/N=C2\CC(C)(C)Oc3ccc(O)cc32)c1 | 8.34 |
| COc1ccc(C(c2nnnn2Cc2ccc(F)cc2)N2CCN(c3ccc(OC)cc3)CC2)cc1 (stereo not drawn) | -7.57 |
| C/C=C/c1ccc(OCC(=O)Nc2ccc(C(N)=O)cc2)c(OC)c1 | 7.23 |

| SMILES | hERG current change (%, negative = inhibition) at 10uM [%] |
| --- | --- |
| CCC(CNc1cc(OC)cc2cccnc12)NC1CCCCC1 (stereo not drawn) | -26.2 |
| Cc1cc(C)nc(-n2nc(C)c(C3(O)C(=O)Nc4ccc(F)cc43)c2N)n1 (stereo not drawn) | 3.79 |
| CN(C)S(=O)(=O)c1ccc(NC(=O)CN2C(=O)NC(Cc3ccccc3)C2=O)cc1 (stereo not drawn) | 10.2 |
| COc1ccc(C2CC(=O)N(c3ccccc3)C3=C2C(=O)CCC3)cc1 (stereo not drawn) | 13.1 |
| COc1ccc(C(=O)NCC(=O)NCC2(N(C)C)CCCCC2)cc1OC | 3.45 |
| COC(=O)N/N=C\c1ccc(-c2cc(Cl)c(Cl)cc2Cl)o1 | -1.58 |
| Cc1sc2c(c1C)C(c1cccs1)=NCC(=O)N2CC(=O)NCc1cccs1 | -56.2 |
| O=C(CSc1nc2ccccc2c(=O)n1Cc1ccco1)N1CCCC1 | -77.1 |
| CCCn1c(SCC(=O)Nc2cccc(C(=O)OCC)c2)nnc1-c1ccoc1C | -2.61 |
| Cl.O=C(OCCN1CCOCC1)c1ccc(Cl)cc1Cl | -0.913 |
| Clc1ccc(-c2nc(N3CCCCC3)nc3ccccc23)cc1 | 4.29 |
| CCc1ccc2[nH]c(=O)c(CN(Cc3ccccc3OC)C(=O)Nc3ccccc3OC)cc2c1 | 3.47 |
| C=C(C)Cn1c(-c2ccc(OC)cc2)nc2ccccc21 | -23.4 |
| CCN(CC)CCCn1c2c(c(SCC(=O)Nc3ccc(OC(F)(F)F)cc3)nc1=O)CCC2 | -67.7 |
| Cc1ccc(N2CC(C(=O)N3CCOCC3)CC2=O)cc1C (stereo not drawn) | 6.52 |
| O=C(C1=C[C@H](c2ccccc2)C[C@H](OCc2ccc(CO)cc2)O1)N1CCN(Cc2ccc3c(c2)OCO3)CC1 | -39.5 |
| CC1=CC(=O)C=C(C)C1=NOC(=O)c1cccc([N+](=O)[O-])c1 | 9.59 |
| COC(=O)c1c(SCC(=O)NC2CCCCC2)[nH]c2ccccc2c1=O | -0.717 |
| CCS(=O)(=O)N1CCC(C(=O)OCC(=O)c2ccc(Br)cc2)CC1 | 3.45 |
| O=C(Nc1ccc(S(=O)(=O)Nc2cnc3ccccc3n2)cc1)c1ccccc1Br | -10.5 |
| CCOC(=O)c1ccc(N2CCN(C(=O)c3ccccc3)CC2)c(NC(=O)c2ccco2)c1 | -71.5 |

| SMILES | hERG current change (%, negative = inhibition) at 10uM [%] |
| --- | --- |
| Cc1ccn2cc(C(=O)N3CCN(c4cnn(-c5ccccc5)c(=O)c4Cl)CC3)nc2c1 | -46.7 |
| Cl.Cn1c(=N)n(CC(O)c2ccccc2)c2ccccc21 (stereo not drawn) | -26.3 |
| CC1CCN(C(=O)CSc2nc3c(c(=O)n(C)c(=O)n3C)n2C)CC1 | 10.5 |
| CCCn1c(N2CCN(C(=O)NCc3ccccc3)CC2)nc2ccccc21 | -67.9 |
| CCOC(=O)CN(C)Cc1cn[nH]c1-c1ccc2cc(OC)ccc2c1 | -5.34 |
| C/C(=N\NC(=O)CNc1ccc(F)cc1)c1cc2ccccc2o1 | -26.6 |
| O=C(N1CCOCC1)N1CCC(n2nnc3cc(F)ccc32)CC1 | -7.65 |
| O=C(Cc1ccccc1)N[C@@H](Cc1ccccc1)C(=O)O | 7.29 |
| COC(=O)Cc1ccc(NC(=O)c2ccc3c(c2)C(=O)N(Cc2ccco2)C3=O)cc1 | -2.43 |
| O=C(NC1CCS(=O)(=O)C1)c1ccc(S(=O)(=O)N2CCCC2)cc1 (stereo not drawn) | 9.83 |
| CCOc1ccc(/C=N/NC(=S)NC2CC3CC2C2C=CCC32)cc1 (stereo not drawn) | 6.33 |
| CCOC(=O)C1(CCOc2ccccc2)CCN(C(C)CSC)CC1 (stereo not drawn) | -55.3 |
| O=C(/C=C/c1ccccc1[N+](=O)[O-])N1CCN(c2ccccc2F)CC1 | -13.8 |
| Cc1ccccc1N/N=C/c1sc(=O)n(Cc2cccc(C(=O)O)c2)c1Cl | 38.9 |
| COc1ccc(S(=O)(=O)N2CCCCCC2)cc1C(=O)N1CCN(c2ccccc2O)CC1 | -70.6 |
| Fc1ccc(-c2nnc(SCc3cccnc3)o2)cc1 | -3.91 |
| CC(C)CN(CCCNC(=O)CN1C(=O)COc2ccc(S(=O)(=O)N3CCOCC3)cc21)CC(C)C | 6.18 |
| O=C(CNC(=O)c1ccc(OC(F)F)cc1)NCc1ccccn1 | -70.9 |
| CCOc1cc(CNCCCN2CCOCC2)cc(Br)c1OCC(=O)Nc1cccc(C(F)(F)F)c1.Cl | -70.3 |
| Cc1cccc(C(=O)N2CCC(n3nnc4cc(F)ccc43)CC2)c1 | -34.8 |
| CCC(C)C1(CC)C(=O)NC(=O)N=C1N (stereo not drawn) | 36.1 |

| SMILES | hERG current change (%, negative = inhibition) at 10uM [%] |
| --- | --- |
| COc1ccc(NC(=O)c2sccc2OS(=O)(=O)N(C)C)cc1 | 11.2 |
| CC1CCN(C(=O)CSc2nc3ccccc3c(=O)n2Cc2ccc3c(c2)OCO3)CC1 | -13.6 |
| CC(C)(C)c1ccc2c(c1)OC(C(=O)N/N=C/c1ccc([N+](=O)[O-])o1)CO2 (stereo not drawn) | -39.2 |
| Cc1ccc(S(=O)(=O)c2c(C)cc(C)[nH]c2=O)cc1 | 20.3 |
| CCc1cccc(CC)c1C(OC(C)=O)c1cccnc1 (stereo not drawn) | -0.238 |
| O=C(NCCNc1nccc(C(F)(F)F)n1)c1cccs1 | -11.3 |
| COc1ccccc1N1CCN(CCCNC(=O)Nc2ccccc2)CC1 | -59.8 |
| CCOC(=O)C1CCCN(S(=O)(=O)c2ccc3c4c(cccc24)C(=O)N3CC)C1 (stereo not drawn) | -63.5 |
| O=C(O)/C(=C\c1ccc(-c2ccccc2[N+](=O)[O-])o1)c1ccccc1 | 23.6 |
| O=C(c1ccccc1Br)N1N=C(c2ccccc2)CC1c1ccccc1F (stereo not drawn) | 15.7 |
| CCOc1cc(C2NC(=O)NC(C)=C2C(C)=O)cc(Cl)c1OCC(=O)O (stereo not drawn) | 5.35 |
| CSc1sc(C(=O)N(C)C)cc1S(=O)(=O)C(C)C | 1.94 |
| COC(=O)[C@@]1(Cc2ccc(F)cc2)[C@H]2c3cc(C(=O)N4CCCC4)n(CCc4ccccn4)c3C[C@H]2CN1C(=O)c1ccccc1 | -64.1 |
| O=C(CCC(=O)Nc1ccccc1)N/N=C/C=C/c1ccccc1 | 32.1 |
| Cc1ccc(-n2c(C)nn(CCOc3ccccc3)c2=O)cc1 | 1.54 |
| CCOc1ccccc1CN1CCN(Cc2cn(C)nc2-c2ccccc2)CC1CCO (stereo not drawn) | -65.6 |
| COc1ccc(N2C(=O)CN=C2Nc2nc(C)cc(C)n2)cc1OC | -4.68 |
| CC(C)CCCN1C(Nc2ccccc2)=NC[C@@H]1CC(C)C | -60.1 |
| COc1ccc(NC(=O)c2cccc3c2C(=O)N(CC2CCCO2)C3)cc1OC (stereo not drawn) | -17.9 |
| Cc1ccn2c(NCc3ccc4c(c3)OCO4)c(-c3ccc(O)cc3)nc2c1 | -11.6 |
| COc1ccc(CN2C(=O)c3cccnc3C2=O)cc1S(=O)(=O)N1CCCC(C)C1 (stereo not drawn) | -0.978 |
